Here are results for 40 sequences from the supplement of paper PMC6555819.

The test system of the assay is VDR:RXRa (NR concentration 270 nM, RXRa partner concentration 90 nM). As to the kind of experiment: PBM binding z-score (relative to random genomic background probes); higher = stronger binding; sequences stand for … in GC…GCGATTGACAGCGTAGAATGAAGG
Here is the method: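 Protein-binding microarray (Agilent 4x180K custom design, double-stranded 60-nt probes: 5' GC cap, 34-nt variable region, 24-nt constant primer region; full probe sequence given). Purified or IVT nuclear receptor:RXRα heterodimers (3:1 NR:RXRα, mostly 270:90 nM) or homodimers were incubated for 1 h in PBS with 2% milk and no ligand, then detected with Alexa488 antibodies. Fluorescence from o1-orientation probes (~5 replicates averaged) was converted to z-scores against 500 random hg19 background probes. Variable regions are seed direct-repeat (DR0–DR5) sites, all their single-nucleotide variants and half-site ablations.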
In turn, CCTAGTTGGTCAGGAGGTCACACAGCGGATATGA returned a PBM binding z-score of 3.94.

Sequence TCGAGTAGGTTAGTCGGGGCATCCAGCCAACATA displayed a PBM binding z-score of 1.5.

As for ATATGTAGGTTAGCTGGGATCATTCAGACTAGGC, the PBM binding z-score was 0.919.

In turn, TCTTGTAGATCAAGCAGGTTGAGAAAGCCTGAGT came in with a PBM binding z-score of 0.285.

In turn, GCTTATAGATCAAGGTTAAGAAAGACTAAGCTAA showed a PBM binding z-score of 0.244.

Consider TAAATGAGGTTATAAGATCAGGGAACGTTGCAAA, for which the PBM binding z-score is 1.1.

Regarding CAAACTAGGTAAAGGTCAAAGTCGGTTTGTGCCA, the PBM binding z-score was determined as 5.38.

For GCTGCTAGGTCAGGTTGGTAAGCTAACGGGTACG, the PBM binding z-score was 0.241.

Regarding GCATATAGGTAATACAAGGTGAAACTCCGATTGT, the PBM binding z-score was determined as 0.732.

CCTAACGGGTCACTCCAGGTTATAGCATCGGAGT showed a PBM binding z-score of 3.7.

In the case of ATCTCTGGGTAACAAGTTCAGTGAAAGAGAGGAC, the PBM binding z-score is 2.8.

In turn, GGAACGAGGGCATTCGAGTTGATAGCCTGGCGAT registered a PBM binding z-score of 3.37.

Regarding CGAACTAGGCCAAGGACAGTGAATCTCCGCACGC, the PBM binding z-score was -0.579.

CTGGAAAGGTCGGTTGAGGTGAGTATACGGATAA yielded a PBM binding z-score of 2.15.

The sequence TCGAGTACGTTACCAATGGGGCATTCAGCTTTCT displayed a PBM binding z-score of 0.458.

Consider ATATGTAGGTTAGCTGGGGTTATTCAGACTAGGC, for which the PBM binding z-score was found to be 3.2.

In turn, GCTGCTAGGTCAGGTTGGTCAGGTAACGGGTACG showed a PBM binding z-score of 0.625.

Consider TCGAGTAGGTTAACAATGGGGCATTCAGCTTTCT, for which the PBM binding z-score amounted to 0.406.

CTACCAAGGTGAACAAGGTCGTAGATTACTATTC gave a PBM binding z-score of 5.56.

Turning to CGTCCAAGGTCAGAGAGGCCAGTGAATGCCGAGT, the PBM binding z-score turned out to be 5.4.

In the case of AGAATGAGGTTACCAAAGATCAGGCAAACGCTTG, the PBM binding z-score stood at 1.36.

The sequence TCAGACAGGAGAAGGTAACTCAGGTACGCAGTCG displayed a PBM binding z-score of 0.714.

CGTCCCAGGTCAGCAGGTCAGTGAAAGCGACGTG: the PBM binding z-score is 2.54.

Sequence AGTCAAAGTTCAGGACGGGGTAACGTAAAGCACG showed a PBM binding z-score of 3.34.

With CCTAGCAGGCCAGGGTCATTCAAGCATTTCGCTT, the PBM binding z-score was 3.48.

With GTTCCAAGGTGAATAGGTCGTTGATGAGTAGGCG, the PBM binding z-score was found to be 1.08.

CCAGACAGGTGAAAGGTTACTCAGTCTGGTACGC had a PBM binding z-score of 2.35.

The sequence TCAGACAGGTGAAGGGAACTCAGGTACGCAGTCG registered a PBM binding z-score of 0.951.

Sequence CCGACTGGGGCAAGGTTACAATAACGCACAGCCA returned a PBM binding z-score of 0.055.

CGTCCAAGGTAAAGGTCAGTGAAAGAGACTCGAA registered a PBM binding z-score of 2.43.

Sequence AGTCACAGTTCACTAGGTAACGTAAGATTCAGCT showed a PBM binding z-score of 1.81.

AGTCAAAGTTCACCTAGGTAACGTAAGATATGCT returned a PBM binding z-score of 4.74.

Take TCTATTAGTTGATTAGGGCGACCGAAACAGCGGA: the PBM binding z-score turned out to be 0.776.

With TCTTGTAGATCAATAGAGGTTAAGGAAGTGCGCT, the PBM binding z-score came out at 1.77.

In the case of TGACCAAGGTGAAGGTCGTTGATCCCTCTGTAGA, the PBM binding z-score was found to be 1.43.

For the sequence GGAACGAGGGCAGAGTTGATAGCATCTGTCGACG, the PBM binding z-score came out at 0.0819.

Regarding GGAACGAGCGCATTCGAGTTGATAGCATGGCGAT, the PBM binding z-score was -0.761.

GCAGACAGGTGAACCGCAGGTAACTCAGGGTGGC gave a PBM binding z-score of 0.332.

For TCTTGTAGATCACAGGTTAAGAAAGCCGAAGCCT, the PBM binding z-score amounted to 0.396.

In turn, AGCGAAAGGTCGACGAGGTGAGTATACACCGTTT yielded a PBM binding z-score of 5.23.
